# PubChem BioAssay (EPA / NIEHS)
# “And” between values parts separate entries of the source, which are not always exact repeats. Identical values can stand only once. Inconclusive results are not listed. The source holds several records for some structures; these can differ, active in one and inactive in another. The source made the active and inactive calls. The calls were made as follows, unless noted: active = hit-call score of the fitted dose curve at least 0.9, where 1 is the maximum; inactive = score below 0.9.
# Columns and labels:
# [1] = ACEA_ER_80hr: ACEA Biosciences xCELLigence Real-Time Cell Analysis on Estrogen Receptor Agonism for Proliferation (AID 2282667; active = hit-call score of the fitted dose curve at least 0.9, where 1 is the maximum); settings: T47D proliferation, impedance (xCELLigence), 80 h
# Procedure, shortened: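 T47D human breast cells were seeded on electrode plates, monitored overnight, then exposed continuously to compounds in eight-point 1:4 dilutions from 100 uM (max 0.5% DMSO). Impedance-based growth was read at 80 h, fitted upward relative to DMSO.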
# [2] = target: CCAAT/enhancer-binding protein beta (Homo sapiens) (UniProt P17676); assay: ATG_C_EBP_CIS: Attagene CIS-FACTORIAL HepG2 Assay for human CCAAT/Enhancer Binding Protein (C/EBP) beta (AID 2282927); settings: HepG2 Attagene cis-factorial transcription factor reporter; actives raise or lower the signal
# Sequence of CCAAT/enhancer-binding protein beta (Homo sapiens) (P17676 whole entry, looked up): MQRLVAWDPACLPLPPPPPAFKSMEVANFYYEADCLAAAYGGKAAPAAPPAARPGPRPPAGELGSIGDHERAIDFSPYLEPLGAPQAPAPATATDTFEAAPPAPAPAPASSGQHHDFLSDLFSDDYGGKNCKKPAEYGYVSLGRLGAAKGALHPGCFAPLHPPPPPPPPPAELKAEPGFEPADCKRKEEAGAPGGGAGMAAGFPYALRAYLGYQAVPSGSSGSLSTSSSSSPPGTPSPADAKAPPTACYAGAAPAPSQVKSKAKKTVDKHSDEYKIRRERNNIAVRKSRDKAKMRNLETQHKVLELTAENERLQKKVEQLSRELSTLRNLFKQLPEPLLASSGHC
# Procedure, shortened: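 Following a 24 h incubation with test chemical, transfected HepG2 cells yielded RNA whose reporter transcripts were quantified by RT-PCR and fluorescent capillary electrophoresis, with DMSO serving as baseline for bidirectional fitting.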
# [3] = ATG_CMV_CIS: Attagene CIS-FACTORIAL HepG2 Assay for human CMV (Internal Marker) (AID 2282928); settings: HepG2 CMV promoter reporter, transcription factor profiling; actives raise or lower the signal;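 also: endpoint acts as a background internal control marker rather than a target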
# Procedure, shortened: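 HepG2 cells transiently transfected with multiple cis-regulated reporter units; 24 h compound exposure. Reporter mRNA quantified by RT-PCR, 6-FAM primer-extension labeling, HpaI digestion and capillary electrophoresis; bidirectional fitting against DMSO baseline.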
# [4] = ATG_DR4_LXR_CIS: Attagene CIS-FACTORIAL HepG2 Assay for human Liver X Receptor (LXR), DR4 submotif (AID 2282929); settings: HepG2 Attagene DR4 cis-reporter, mRNA transcription; actives raise or lower the signal
# Procedure, shortened: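 HepG2, transient MRTU transfection, cis-element (DR4) promoter; 24 h compound exposure; total RNA → oligo(dT) RT → PCR → 6-FAM primer extension → HpaI cut → CE. Gain/loss vs DMSO, bidirectional fit.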
# [5] = target: Aryl hydrocarbon receptor (Homo sapiens) (UniProt P35869); assay: ATG_Ahr_CIS: Attagene CIS-FACTORIAL HepG2 Assay for human Aryl Hydrocarbon Receptor (Ahr) (AID 2282930); settings: HepG2 AhR cis-factorial reporter transcription; actives raise or lower the signal
# Sequence of Aryl hydrocarbon receptor (Homo sapiens) (P35869 whole entry, looked up): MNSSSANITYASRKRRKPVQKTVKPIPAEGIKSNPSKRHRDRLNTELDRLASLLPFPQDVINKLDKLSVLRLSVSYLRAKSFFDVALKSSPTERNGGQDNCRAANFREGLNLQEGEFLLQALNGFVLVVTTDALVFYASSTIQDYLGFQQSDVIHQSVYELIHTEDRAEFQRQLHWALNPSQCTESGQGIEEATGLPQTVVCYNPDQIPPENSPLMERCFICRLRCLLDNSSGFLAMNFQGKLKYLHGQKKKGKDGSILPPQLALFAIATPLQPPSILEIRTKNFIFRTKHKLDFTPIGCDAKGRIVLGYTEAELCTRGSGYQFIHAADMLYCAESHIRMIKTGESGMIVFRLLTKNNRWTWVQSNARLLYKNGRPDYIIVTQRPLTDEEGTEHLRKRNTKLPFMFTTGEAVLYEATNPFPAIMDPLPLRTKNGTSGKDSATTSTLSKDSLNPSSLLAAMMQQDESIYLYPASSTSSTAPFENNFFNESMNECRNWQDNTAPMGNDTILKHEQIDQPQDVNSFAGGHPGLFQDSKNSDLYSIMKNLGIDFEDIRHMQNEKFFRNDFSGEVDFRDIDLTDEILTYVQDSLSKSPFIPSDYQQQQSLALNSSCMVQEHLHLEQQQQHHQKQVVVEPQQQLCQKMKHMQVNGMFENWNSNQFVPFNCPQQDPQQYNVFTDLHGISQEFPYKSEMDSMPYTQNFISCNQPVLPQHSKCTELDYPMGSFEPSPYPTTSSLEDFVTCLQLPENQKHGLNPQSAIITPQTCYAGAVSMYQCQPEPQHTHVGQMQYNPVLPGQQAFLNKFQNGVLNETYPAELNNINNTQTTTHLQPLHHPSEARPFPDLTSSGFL
# Procedure, shortened: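 Values derive from bidirectional fitting against DMSO negative control. Underlying signal: cis-element reporter mRNA in transiently transfected HepG2, harvested 24 h post-dose and measured by RT-PCR plus capillary electrophoresis.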
# [6] = APR_HepG2_CellCycleArrest_24hr: Apredica 24-hour HepG2 Assay for Cell Cycle Arrest (AID 2282905); settings: imaging, actives raise or lower the signal;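 also: cell cycle arrest scored as ratio of 2N to 4N nuclear DNA content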
# Procedure, shortened: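 HepG2 cells were exposed to compounds at 0.39–200 uM (ten concentrations, duplicate) in 0.5% v/v DMSO for 24 hr. After formaldehyde fixation and Triton permeabilization, Hoechst 33342-stained nuclei were imaged at 20x; DNA content was quantified, with bidirectional fitting against DMSO.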
# [7] = APR_HepG2_CellLoss_24hr: Apredica 24-hour HepG2 Assay for Cell Loss (AID 2282908); settings: high-content imaging;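 as to AC50: fit in both directions so a hit may be cell loss or gain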
# Procedure, shortened: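 Compounds were tested at 0.39–200 uM in duplicate with 0.5% v/v DMSO final. Cells were then fixed in 3.7% formaldehyde, Hoechst 33342 nuclei were imaged at 20x by HCS, and cell number was fitted bidirectionally against DMSO.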
# [8] = APR_HepG2_MicrotubuleCSK_24hr: Apredica 24-hour HepG2 Assay for Microtubule CSK Stabilty (AID 2282909); settings: HepG2 microtubule cytoskeleton imaging, actives raise or lower the signal
# Procedure, shortened: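 HepG2 cells exposed 24 h to compounds at 0.39–200 uM (duplicate, 0.5% v/v DMSO final), then fixed, permeabilized and immunostained for alpha-tubulin with Hoechst 33342. Cytoskeleton imaged at 20x; bidirectional fit versus DMSO baseline.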
# [9] = APR_HepG2_MitoMembPot_24hr: Apredica 24-hour HepG2 Assay for Mitochondrial Membrane Potential (AID 2282911); settings: imaging, actives raise or lower the signal
# Procedure, shortened: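 HepG2 human liver cells were exposed 24 hr to compounds at 0.39–200 uM (final DMSO 0.5% v/v) in duplicate. MitoTracker Red CMXRos (250 nM, 30 min) was loaded before formaldehyde fixation; fluorescence was imaged by ArrayScan HCS and fitted bidirectionally versus DMSO.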
# [10] = APR_HepG2_MitoMass_24hr: Apredica 24-hour HepG2 Assay for Mitochondrial Mass (AID 2282912); settings: high-content imaging, actives raise or lower the signal
# Procedure, shortened: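 Human HepG2 liver cells were exposed for 24 hr to compounds at 0.39–200 uM (duplicates, 0.5% v/v DMSO final). They were stained live with 250 nM MitoTracker Red CMXRos for 30 min, fixed in 3.7% formaldehyde, and imaged by HCS fluorescence; signals were fitted bidirectionally against DMSO.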
# [11] = APR_HepG2_CellCycleArrest_72hr: Apredica 72-hour HepG2 Assay for Cell Cycle Arrest (AID 2282914); settings: high-content imaging, actives raise or lower the signal
# Procedure, shortened: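 HepG2 cells were exposed to compounds at 0.39–200 uM (0.5% v/v DMSO final, duplicates) for 72 hr, fixed in 3.7% formaldehyde, permeabilized and stained with Hoechst 33342. Nuclear DNA content was quantified by high-content imaging; gain or loss of signal was fitted bidirectionally against DMSO.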
# [12] = APR_HepG2_CellLoss_72hr: Apredica 72-hour HepG2 Assay for Cell Loss (AID 2282915); settings: high-content imaging
# Procedure, shortened: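 HepG2 cells were exposed for 72 hr to compounds at 0.39–200 uM (ten concentrations, duplicate) in 0.5% v/v final DMSO. Nuclei were stained with Hoechst 33342 after 3.7% formaldehyde fixation, imaged at 20x, and counted; fits bidirectional versus DMSO.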
# [13] = APR_HepG2_P-H2AX_72hr: Apredica 72-hour HepG2 Assay for H2AX Phosphorylation (AID 2282916); settings: imaging, actives raise or lower the signal;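 also: phospho-histone H2A.x immunostain intensity per cell marking DNA damage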
# Procedure, shortened: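 HepG2 human liver cells were exposed for 72 hr to compounds at 0.39–200 uM (10 concentrations, duplicate per plate) in 0.5% v/v DMSO. Fixed, permeabilized cells were immunolabeled for phospho-histone H2A.x with Hoechst 33342 and imaged by HCS fluorescence; bidirectional fit versus DMSO.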
# [14] = APR_HepG2_MitoticArrest_72hr: Apredica 72-hour HepG2 Assay for Mitotic Arrest (AID 2282918); settings: high-content imaging, actives raise or lower the signal
# Procedure, shortened: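 HepG2 cells were exposed for 72 hr to compound at 0.39–200 uM (10 concentrations, duplicate) in 0.5% v/v DMSO, fixed in 3.7% formaldehyde, immunostained for phospho-histone H3 with Hoechst 33342 and imaged by high-content fluorescence; bidirectional fits versus DMSO.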
# [15] = APR_HepG2_MicrotubuleCSK_72hr: Apredica 72-hour HepG2 Assay for Microtubule CSK Stabilty (AID 2282919); settings: HepG2 microtubule cytoskeleton, high-content imaging, actives raise or lower the signal
# Procedure, shortened: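 HepG2 human liver cells were dosed for 72 h at ten concentrations from 0.39 to 200 uM in duplicate (0.5% v/v DMSO final). Fixed, permeabilized cells were immunostained for alpha-tubulin (Cy5) with a Hoechst counterstain and imaged at 20x.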
# [16] = APR_HepG2_P-H2AX_24hr: Apredica 24-hour HepG2 Assay for H2AX Phosphorylation (AID 2282920); settings: high-content imaging, actives raise or lower the signal
# Procedure, shortened: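 HepG2 human liver cells were exposed for 24 hr to compounds at 0.39–200 uM in duplicate, with 0.5% v/v DMSO final. Fixed cells were immunostained for phospho-histone H2A.x plus Hoechst 33342, imaged by HCS fluorescence, and fitted bidirectionally against DMSO.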
# [17] = APR_HepG2_StressKinase_72hr: Apredica 72-hour HepG2 Assay for Stress Kinase (AID 2282921); settings: HepG2 stress kinase (phospho-c-Jun) imaging, actives raise or lower the signal
# Procedure, shortened: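 Cells were exposed for 72 h to ten concentrations (0.39–200 uM, duplicate) at 0.5% v/v DMSO final, then fixed with 3.7% formaldehyde, permeabilized and immunostained for phospho-c-Jun (Cy3 secondary) with Hoechst nuclear counterstain.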
# [18] = APR_HepG2_StressKinase_24hr: Apredica 24-hour HepG2 Assay for Stress Kinase (AID 2282922); settings: HepG2 stress kinase (phospho-c-Jun) imaging, actives raise or lower the signal
# Procedure, shortened: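 HepG2 cells exposed 24 hr to compound at 0.39–200 uM (10 concentrations, duplicate), 0.5% v/v DMSO final. Fixed in 3.7% formaldehyde, permeabilized with Triton X-100, immunolabeled for phospho-c-Jun with Hoechst 33342; HCS fluorescence imaging, bidirectional fit versus DMSO.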
# [19] = APR_HepG2_MitoMass_72hr: Apredica 72-hour HepG2 Assay for Mitochondrial Mass (AID 2282924); settings: high-content imaging, actives raise or lower the signal;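 also: MitoTracker Red CMXRos stain intensity per cell imaged as mitochondrial mass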
# Procedure, shortened: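 HepG2 cells were exposed for 72 hr to compounds at 0.39–200 uM (ten concentrations, duplicate, 0.5% v/v DMSO final). Live cells were stained with 250 nM MitoTracker Red CMXRos for 30 min, then fixed in 3.7% formaldehyde and imaged by HCS fluorescence.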
# [20] = ATG_CRE_CIS: Attagene CIS-FACTORIAL HepG2 Assay for human cAMP Responsive Element (CRE) binding protein 3 (AID 2282926); settings: HepG2 CRE cis-reporter, Attagene multiplexed mRNA; actives raise or lower the signal
# Procedure, shortened: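 HepG2 cells transiently transfected with a multiplexed reporter library (CRE-driven unit among them) were dosed for 24 h. Reporter mRNA was quantified by RT-PCR, fluorescent labelling, HpaI digestion and capillary electrophoresis, with bidirectional fitting against DMSO baseline.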
smiles,measurement,setting,value
N#CN=C(N)N,outcome,[1],inactive
same,outcome,[2],inactive
same,outcome,[3],inactive
same,outcome,[4],inactive
same,outcome,[5],inactive
CC(C)(OO)c1ccccc1,AC50,[6],78.4 µM (active)
same,AC50,[7],72.2 µM (active)
same,AC50,[8],75.3 µM (active)
same,AC50,[9],96.2 µM (active)
same,outcome,[10],inactive
same,AC50,[11],88.8 µM (active)
same,AC50,[12],59.9 µM (active)
same,AC50,[13],56.7 µM (active)
same,AC50,[14],59.4 µM (active)
same,outcome,[15],inactive
same,AC50,[16],69.3 µM (active)
same,AC50,[17],49.4 µM (active)
same,outcome,[18],inactive
same,outcome,[19],inactive
same,outcome,[2],inactive
same,outcome,[4],inactive
same,outcome,[5],inactive
COc1cc(-c2ccc(N)c(OC)c2)ccc1N,AC50,[6],58.7 µM (active)
same,outcome,[6],inactive
same,AC50,[7],26.9 µM (active)
same,outcome,[7],inactive
same,outcome,[8],inactive
same,AC50,[9],12.7 µM (active)
same,outcome,[9],inactive
same,outcome,[10],inactive
same,AC50,[11],13.8 µM (active)
same,outcome,[11],inactive
same,AC50,[12],56.5 µM (active)
same,outcome,[12],inactive
same,AC50,[13],24.8 µM (active)
same,outcome,[13],inactive
same,AC50,[14],24.8 µM (active)
same,outcome,[14],inactive
same,AC50,[15],42.1 µM (active)
same,outcome,[15],inactive
same,AC50,[16],50.8 µM (active)
same,outcome,[16],inactive
same,outcome,[17],inactive
same,outcome,[18],inactive
same,outcome,[19],inactive
same,AC50,[20],31 µM (active) and 29.3 µM (active)
same,AC50,[2],14.8 µM (active) and 36.5 µM (active)
same,AC50,[3],10.5 µM (active) and 27.8 µM (active)
same,outcome,[4],inactive
